Screens (PubChem)
The list is not random: actives were taken first. Their share in the collection is about 3.8%.
PLK1 PBD inh = inhibitors of human PLK1 polo-box domain binding; P53350; Potency, µM, most hits filed as inhibitors; Plk1 PBD binding of FITC phosphopeptide, fluorescence polarization; hit rate 2.8% among 360,000; AID 720504; also: series mostly up to about 57 µM; nearly all actives have a fitted effect of over 65% in size
Target sequence (P53350 whole entry, looked up, the tested form may be a part): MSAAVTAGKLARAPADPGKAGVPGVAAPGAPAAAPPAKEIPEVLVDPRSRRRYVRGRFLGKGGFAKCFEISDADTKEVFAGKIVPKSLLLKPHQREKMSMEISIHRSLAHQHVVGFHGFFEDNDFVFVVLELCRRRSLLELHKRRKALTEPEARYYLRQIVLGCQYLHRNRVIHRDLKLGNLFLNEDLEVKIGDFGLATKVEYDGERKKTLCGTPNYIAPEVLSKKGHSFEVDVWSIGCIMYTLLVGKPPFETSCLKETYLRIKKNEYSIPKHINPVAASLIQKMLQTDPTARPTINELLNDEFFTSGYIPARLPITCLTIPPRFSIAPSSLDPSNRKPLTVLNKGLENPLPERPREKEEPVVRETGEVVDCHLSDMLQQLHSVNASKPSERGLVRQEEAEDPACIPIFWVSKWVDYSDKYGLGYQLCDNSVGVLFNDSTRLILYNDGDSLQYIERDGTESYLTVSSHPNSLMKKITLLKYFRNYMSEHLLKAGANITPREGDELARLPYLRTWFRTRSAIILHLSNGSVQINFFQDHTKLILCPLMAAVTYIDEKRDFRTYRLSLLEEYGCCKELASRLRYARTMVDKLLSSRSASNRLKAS
MBNL1 CUG block = blocks human MBNL1 binding to CUG repeat RNA; Q9NR56; TR-FRET MBNL1-His/biotin-(CUG)12 binding, 665/545 ratio; Potency, µM (highest dose often 57.5 µM), usual class: inhibitors; hit rate 0.036% among 280,000; AID 2675; active = well fitted inhibition curve with a large enough effect in the signal ratio, with a control signal flat, not every such curve was filed as active; inconclusive = small, poorly fitted or top-dose-only effect, or effect the other way, or a change in a side signal; inactive = no such curve, though single readings can be large or run the other way; the % refers to the signal ratio
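MBNL1-His + Biotin-(CUG)12, cpd titration 92 nM–58 uM; Tb anti-His Ab 0.055 ng/ul, SA-XL665 5 nM (final); 60 min RT; ratiometric 665/545 nm, Ex 340 nm; normalized to buffer and full-complex controls.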
CBFb-RUNX1 inh = CBF-beta/RUNX1 interaction disruption; 230,000 tested, under 10 active; Q01196+Q13951; AlphaScreen CBFb-His/RUNX1-biotin binding, biochemical; Potency, µM (series often up to 59.8 µM), most hits filed as inhibitors
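CBF-beta (His) and RUNX1 (biotin), 30 nM each; 20 min preassociation; + compound, 15 min; + beads 50 ng each (Ni, streptavidin), 90 min; RT; AlphaScreen read.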
VDR inhibitor = inhibitors of human vitamin D receptor; P11473; VDR-SRC2-3 peptide fluorescence polarization, 2 h; Potency, µM, hits mostly inhibitors; hit rate 0.93% among 400,000; AID 504847
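Two reagent solutions held at 4 deg C in the dark were dispensed, compounds pinned at 23 nl, and the mixture incubated 2 h at room temperature. Read-out: fluorescence polarization of VDR–SRC2-3 peptide binding.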
hERG WT inh = blocks the wildtype human KCNH2 potassium channel; Q12809; U2OS, BacMam KCNH2, thallium flux FluxOr; hits give low values; activity change, % at 1.84 µM; hit rate 0.37% among 340,000; AID 720551;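 active = maximum activity change below -70%; inconclusive = maximum activity change between -70% and -50%; inactive = maximum activity change above -50%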
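U2OS cells transduced with wild-type KCNH2 virus are loaded with FluxOr dye for 45 min, and thallium flux is measured in kinetic reads before and after stimulation buffer. Rate constants are normalized to DMSO controls.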
KCNH2 3.1 inh = KCNH2 3.1 (human) potassium channel inhibition; hit rate 0.95% among 340,000; AID 720553; U2OS KCNH2 3.1, thallium flux FluxOr; hits give low values; activity change, % (tested at about 1.8 µM);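 active = maximum activity change below -70%; inconclusive = maximum activity change from -70% to -50%; inactive = maximum activity change above -50%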;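 also: thallium influx rate constant from kinetic fluorescence after stimulation buffer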
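Normalized rate constant (relative to positive and negative DMSO controls) derived from a 2 min kinetic fluorescence read after stimulation; U2OS cells expressing the 3.1 isoform via virus at 1.77 x 10^8 /mL.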
Hits are given with their value; ! = not active in a repeat. Unless noted, calls follow the shape of the dose curve; as a rule, active = well fitted curve in the direction sought with a large enough effect; inconclusive = small, poorly fitted or top-dose-only effect, or another doubt; inactive = no such curve, though single readings can be large; an effect the other way counts as inactive or inconclusive.

`CCC(=O)Nc1ccc(C)cc1-c1nc2ccccc2n(C(C)C(=O)Nc2ccccc2CC)c1=O` (stereo unspecified) gave VDR inhibitor inactive.
Screening COC(=O)CSc1nnc(NC(=O)c2ccc3c(c2)OCO3)s1 returned PLK1 PBD inh inactive, MBNL1 CUG block inactive, VDR inhibitor inactive, hERG WT inh inactive and KCNH2 3.1 inh inactive.
Screening CCOc1[nH]c(/N=C/c2ccccc2)c(C#N)c1C#N returned VDR inhibitor inactive.
`CCC(=O)Nc1ccccc1Oc1ccccc1` gave PLK1 PBD inh 23.8µM, MBNL1 CUG block inactive, CBFb-RUNX1 inh inactive, VDR inhibitor inactive, hERG WT inh inactive and KCNH2 3.1 inh inactive.
`Cc1cccc(N2CCN(C(c3ccccc3)c3nnc(-c4ccccc4F)o3)CC2)c1C` (stereo unspecified) gave VDR inhibitor inactive.
COC(=O)c1ccccc1NC(=S)NC(=O)c1ccccc1 was read as PLK1 PBD inh 27µM, MBNL1 CUG block inactive, CBFb-RUNX1 inh inactive, VDR inhibitor inactive, hERG WT inh inactive and KCNH2 3.1 inh inactive.
`CC(C)OC(=O)c1c(N)sc2c1CCCC2` gave PLK1 PBD inh 24µM, VDR inhibitor inconclusive, hERG WT inh inactive and KCNH2 3.1 inh inactive.
Screening O=[N+]([O-])c1ccc(S(=O)(=O)N2CCN(c3ccnc4cc(Cl)ccc34)CC2)cc1 returned PLK1 PBD inh inactive, MBNL1 CUG block inactive, VDR inhibitor inactive, hERG WT inh -124 and KCNH2 3.1 inh -92.
S=c1nc[nH]c2c1ncn2-c1ccc(Cl)cc1 was read as PLK1 PBD inh 6µM, VDR inhibitor inconclusive, hERG WT inh inactive and KCNH2 3.1 inh inactive.
Screening CN1CCc2cccc3c2C1Cc1ccc(O)c(O)c1-3 (stereo unspecified) returned PLK1 PBD inh inactive, MBNL1 CUG block inactive, CBFb-RUNX1 inh inactive and VDR inhibitor 10µM!.
`COc1ccc(NC(=O)CNS(=O)(=O)c2cccc3nonc23)c(OC)c1` gave PLK1 PBD inh 29.9µM, MBNL1 CUG block inconclusive, CBFb-RUNX1 inh inactive, VDR inhibitor inactive, hERG WT inh inactive and KCNH2 3.1 inh inactive.
For CCOc1ccccc1-c1nnc2n1N=C(c1ccccc1OC)CS2 the results were CBFb-RUNX1 inh inactive.
CCCn1cc(S(=O)(=O)c2ccc(CC)cc2)c(=O)c2cc(F)c(N3CCN(C)CC3)cc21 was read as VDR inhibitor inactive.
CC(C)(C)c1ccc(CN2C3=NCCCN3c3ccccc32)cc1 was read as PLK1 PBD inh inactive, MBNL1 CUG block inactive, CBFb-RUNX1 inh inactive, VDR inhibitor inactive, hERG WT inh inactive and KCNH2 3.1 inh -80.
CCOC(=O)N1CCc2c(sc3c2c(=O)n(Cc2ccccc2)c(=O)n3Cc2ccccc2Cl)C1 was read as VDR inhibitor inactive.
CCN(CC)c1cc(C)c2cc(NC(=O)c3ccccc3Cl)ccc2n1 was read as VDR inhibitor inactive.
COc1cc(NCc2ccc3nc(N)nc(N)c3c2C)cc(OC)c1OC was read as CBFb-RUNX1 inh inconclusive and VDR inhibitor 25µM.
`CC(NC(=O)C1CCN(S(=O)(=O)c2ccccc2)CC1)c1ccccc1` (stereo unspecified) gave PLK1 PBD inh inactive, MBNL1 CUG block inactive, VDR inhibitor inactive, hERG WT inh inactive and KCNH2 3.1 inh inactive.
Screening Cc1cc(Br)c2c(c1)/C(=C/C(=O)c1cccs1)C(=O)N2 returned PLK1 PBD inh inactive, MBNL1 CUG block inactive, CBFb-RUNX1 inh inactive, VDR inhibitor inconclusive, hERG WT inh inactive and KCNH2 3.1 inh inactive.
For C=CCN=c1sc(C(=O)OC)cc(=O)n1CC=C the results were PLK1 PBD inh 30µM, MBNL1 CUG block inactive, CBFb-RUNX1 inh inactive, VDR inhibitor inconclusive, hERG WT inh inactive and KCNH2 3.1 inh inactive.
CCOc1ccc(N2C(=O)CC(N(Cc3ccco3)C(=O)CC)C2=O)cc1 (stereo unspecified) was read as PLK1 PBD inh 26.7µM, MBNL1 CUG block inactive, CBFb-RUNX1 inh inactive, VDR inhibitor inactive, hERG WT inh inactive and KCNH2 3.1 inh inactive.
For Cc1ccc2nc(-c3cccc(N)c3)oc2c1 the results were PLK1 PBD inh inactive, MBNL1 CUG block inactive, CBFb-RUNX1 inh inactive, VDR inhibitor inactive, hERG WT inh inactive and KCNH2 3.1 inh inactive.
Screening CCOC(=O)c1ccccc1NS(=O)(=O)c1c(-c2ccc(C)cc2)csc1C(=O)OC returned VDR inhibitor inactive.
Screening C=CCn1c(SCC(=O)Nc2ccc(N(C)C)cc2)nnc1-c1cccc(C)c1 returned PLK1 PBD inh inactive, MBNL1 CUG block inactive, CBFb-RUNX1 inh inactive, VDR inhibitor 89.1µM, hERG WT inh inactive and KCNH2 3.1 inh inactive.
O=C(Nc1ccc(F)cc1)Nc1ccc(Cl)cn1 was read as PLK1 PBD inh inactive, MBNL1 CUG block inactive, CBFb-RUNX1 inh inactive, VDR inhibitor inactive, hERG WT inh inactive and KCNH2 3.1 inh inactive.
`O=C(O)CCc1ccc(-c2ccccc2)n1CC(=O)O` gave PLK1 PBD inh inactive, MBNL1 CUG block inactive, CBFb-RUNX1 inh inactive, VDR inhibitor inactive, hERG WT inh inactive and KCNH2 3.1 inh inactive.
Cc1ccc(C(C2=C(O)CC(C)(C)CC2=O)C2C(=O)CC(C)(C)CC2=O)o1 (stereo unspecified) was read as PLK1 PBD inh 6µM, MBNL1 CUG block inactive, CBFb-RUNX1 inh inactive, VDR inhibitor 50µM, hERG WT inh inactive and KCNH2 3.1 inh inactive.
`COc1ccc(CC(=S)NCCc2ccccc2)cc1` gave PLK1 PBD inh 7.5µM, MBNL1 CUG block inactive, VDR inhibitor inconclusive, hERG WT inh inactive and KCNH2 3.1 inh inactive.
`CCc1nn2c(=O)cc(COC(=O)c3cccc(NC(=O)c4ccccc4C)c3)nc2s1` gave VDR inhibitor inactive.
`COc1ccc(CCNc2nc(SCc3ccccc3Cl)nc3ccccc23)cc1OC` gave VDR inhibitor inactive.
Screening CCc1ccc(CSc2nc(-c3ccccc3F)nc3c2Cc2c(CO)cnc(C)c2O3)cc1 returned VDR inhibitor inactive.
For O=C(O)c1cccc(S(=O)(=O)NCCC(c2ccccc2)c2ccccc2)c1 the results were PLK1 PBD inh inactive, MBNL1 CUG block inactive, CBFb-RUNX1 inh inactive, VDR inhibitor inactive, hERG WT inh inactive and KCNH2 3.1 inh inactive.
CCN(CC)c1ccc(CNc2nc3ccccc3n2C(C)C)cc1 was read as PLK1 PBD inh 19µM, MBNL1 CUG block inactive, CBFb-RUNX1 inh inactive, VDR inhibitor inactive, hERG WT inh inactive and KCNH2 3.1 inh inactive.
COCCCN1CN=C(NS(=O)(=O)c2ccc(NC(C)=O)cc2)NC1 was read as VDR inhibitor inactive.
For CC(C)C[C@@H](CNCC(=O)[C@H](Cc1c[nH]c2ccccc12)NC(=O)c1[nH]cnc1C(=O)N[C@@H](C)CN)NC(=O)c1nc[nH]c1C(=O)N[C@@H](CC(=O)O)C(=O)O the results were PLK1 PBD inh 27µM, VDR inhibitor inconclusive, hERG WT inh inactive and KCNH2 3.1 inh inactive.
CCOCCCNC(=O)c1ccc2c(c1)ncn2-c1ccccc1OC was read as PLK1 PBD inh inactive, MBNL1 CUG block inactive, VDR inhibitor inactive, hERG WT inh inactive and KCNH2 3.1 inh inactive.
